Activity calls are given as the source filed them.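 The calls were made as follows, unless noted: active = compound raises insulin release from rat beta cells at 5 mM glucose, no numeric limit stated; inactive = the rest.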

Assay [1] is described as follows: Wnt pathway potentiators raising nuclear beta-catenin – imaging, WNT3A-conditioned medium, mouse C2C12, NPC library, primary screen (AID 1117326; in the data active = nuclear beta-catenin stimulation mostly above about 4.2%, no sharp cut-off; inactive = mostly below about 10%; also: reference of the scale not given here). The note with it: stronger effect = higher value.
A short description of assay [2]: stimulators of insulin release from INS-1E, primary screen, cell-based, 5 mM glucose, NPC library (AID 1117329). Also: reference of the scale not given here. The note with it: rat INS-1E insulin secretion, at 10 µM, stronger effect = higher value.
A short description of assay [3]: growth inhibition of GSK3B-pretreated HCT116 cells – cell-based, CellTiter-Glo, 0.2 to 20 µM (AID 1117336;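 active = compounds lowering colon cancer cell viability after pretreatment blocking the GSK3B kinase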). The note with it: HCT116 viability after GSK3B inhibitor, at 20 µM, stronger effect = higher value. (In general: ATP-based viability assays read luminescence as a measure of living cells.)
Assay [4] can be described thus: inhibition of endothelial tube formation, primary screen, imaging, VEGF stimulated, CD31 staining, tube area, NPC library (AID 1117340;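 active = compound that reduces growth-factor-driven endothelial tube area in a mixed cell culture, no cutoff stated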). The note with it: VEGF-stimulated ADSC/ECFC co-culture, at 10 µM, stronger effect = higher value.
A short description of assay [5]: GLP1 release stimulators, primary, NCI-H716, NPC library (AID 1117341;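 active = compound raises GLP1 secretion from the human gut endocrine cells, with no numeric limit stated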; also: reference of the scale not given here). The note with it: NCI-H716 cells, at 10 µM, stronger effect = higher value.
Assay [6] in a line: HCT116 colon cancer cell growth inhibition, primary screen, CellTiter-Glo luminescence, NPC library (AID 1117342;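 active = compounds that lower survival of HCT116 colon cancer cells in the luminescence readout, no numeric limit stated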). The note with it: at 20 µM (top of the series).
The nature of assay [7]: reduced SW480 viability measured with CellTiter-Glo, NPC library, primary (AID 1117343;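 active = compounds that lower viability of the colon cancer cells in the luminescence readout, with no numeric limit stated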). The note with it: CellTiter-Glo luminescence; at 20 µM (top of the series).
Assay [8] can be described thus: NPC library primary testing for decreased DLD-1 cell viability via CellTiter-Glo (AID 1117346;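 active = compounds that lower survival of DLD-1 colon cancer cells in the luminescence readout, no cutoff given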). The note with it: DLD-1 viability, CellTiter-Glo luminescence; at 20 µM (top of the series).

In the case of `CCOC(=O)c1cccc(N)c1`, the nuclear beta-catenin stimulation was -0.3% (inactive) in assay [1] (at 10 µM) and -1.1% in assay [1] (stimulation, at 2 µM). Moreover, the insulin secretion stimulation in assay [2] was 1.3% (inactive). The viability decrease in assay [3] is 4.6% (inactive). Besides, the tube area decrease in assay [4] is -29.7% (inactive). In assay [5], the GLP1 secretion stimulation was -4.7% (inactive). Also, the inhibition of viability in assay [6] is -7.9% (inactive). For the same compound, the viability decrease (inhibition) in assay [7] is 35.4% (inactive); in assay [8], 4.45% (inactive).

For the compound `CCO[C@@H]1O[C@H](C(COCc2ccccc2)OCc2ccccc2)[C@H](OCc2ccccc2)[C@H]1O` (some centres not stated), the nuclear beta-catenin stimulation in assay [1] (at 10 µM) was -1.3% (inactive); in assay [1] (stimulation, at 2 µM) it was -1.2%. Moreover, the insulin secretion stimulation in assay [2] is 2.2% (inactive). The viability decrease in assay [3] is 15.1% (inactive). In addition, the tube area decrease in assay [4] is 28.6% (inactive). The GLP1 secretion stimulation in assay [5] was 6.9% (inactive). Also, in assay [6], the inhibition of viability is 81.6% (active). For the same compound, the viability decrease (inhibition) in assay [7] is 63.5% (active); in assay [8], 44.6% (active).

Consider `CC(=O)OC[C@H]1O[C@@H](n2ncc(=O)[nH]c2=O)[C@H](OC(C)=O)[C@@H]1OC(C)=O`, for which the nuclear beta-catenin stimulation in assay [1] (at 10 µM) was 14% (inactive); in assay [1] (stimulation, at 2 µM) it was 2.3%. Also, the insulin secretion stimulation in assay [2] is 1.7% (inactive). The viability decrease in assay [3] is 47.3% (active). The tube area decrease in assay [4] is 47.8% (active). The GLP1 secretion stimulation in assay [5] was -0.6% (inactive). The inhibition of viability in assay [6] is 16.2% (inactive). Also, the viability decrease (inhibition) in assay [7] was 26% (inactive); in assay [8], -5.9% (inactive).

As to `Cc1ccc(C(C)C)c(O)c1`, the nuclear beta-catenin stimulation in assay [1] (at 10 µM) was 0.6% (inactive); in assay [1] (stimulation, at 2 µM), 0.8%. Moreover, in assay [2], the insulin secretion stimulation is -3.2% (inactive). Further, in assay [3], the viability decrease is -0.65% (inactive). For the same compound, the tube area decrease in assay [4] was 15.5% (inactive). The GLP1 secretion stimulation in assay [5] is -0.9% (inactive). Besides, in assay [6], the inhibition of viability was -2.9% (inactive). Also, the viability decrease (inhibition) is 74.8% (active) in assay [7] and 1.9% (inactive) in assay [8].

In the case of `Cc1ccc(O)c(-n2nc3ccccc3n2)c1`, the nuclear beta-catenin stimulation was -0.7% (inactive) in assay [1] (at 10 µM) and -0.3% in assay [1] (stimulation, at 2 µM). The insulin secretion stimulation in assay [2] was -1.4% (inactive). Further, the viability decrease in assay [3] was 8.75% (inactive). Besides, the tube area decrease in assay [4] is -28.1% (inactive). The GLP1 secretion stimulation in assay [5] is 4.2% (inactive). Also, in assay [6], the inhibition of viability was -0.8% (inactive). For the same compound, the viability decrease (inhibition) was 40.7% (inactive) in assay [7] and 13.8% (inactive) in assay [8].

Consider `CC(=O)Nc1ccn(C2COC(COC(=O)c3ccccc3)O2)c(=O)n1` (configuration not stated), for which the nuclear beta-catenin stimulation was 8.2% (inactive) in assay [1] (at 10 µM) and -0.9% in assay [1] (stimulation, at 2 µM). Also, the insulin secretion stimulation in assay [2] was 1% (inactive). Further, the viability decrease in assay [3] is 54% (active). Besides, the tube area decrease in assay [4] was 100% (active). Besides, the GLP1 secretion stimulation in assay [5] is 1.2% (inactive). Also, the inhibition of viability in assay [6] is 56.5% (active). Further, the values for the viability decrease (inhibition) in assay [7] and in assay [8] were 26.9% (inactive) and 29.9% (inactive), respectively.

Regarding `NC[C@H]1O[C@H](O[C@H]2[C@H](O[C@@H]3O[C@H](CO)[C@@H](O)[C@H]3O)C(O)[C@H](N)C[C@@H]2N)[C@H](N)[C@@H](O)[C@@H]1O` (some centres not stated), the nuclear beta-catenin stimulation was 0.5% (inactive) in assay [1] (at 10 µM) and 2.2% in assay [1] (stimulation, at 2 µM). Moreover, the insulin secretion stimulation in assay [2] was 1.4% (inactive). In addition, the viability decrease in assay [3] was -14.9% (inactive). The tube area decrease in assay [4] was -12.5% (inactive). Besides, the GLP1 secretion stimulation in assay [5] was 0.7% (inactive). For the same compound, the inhibition of viability in assay [6] is 2.3% (inactive). The viability decrease (inhibition) is 0.4% (inactive) in assay [7] and -14.4% (inactive) in assay [8].

For `CC(C)(C)c1nnc(NS(=O)(=O)c2ccc(N)cc2)s1`, the nuclear beta-catenin stimulation was 0.1% (inactive) in assay [1] (at 10 µM) and -1.2% in assay [1] (stimulation, at 2 µM). In assay [2], the insulin secretion stimulation is 3.45% (inactive). Moreover, the viability decrease in assay [3] was 7.2% (inactive). Further, the tube area decrease in assay [4] was -5.2% (inactive). For the same compound, the GLP1 secretion stimulation in assay [5] was 0.7% (inactive). Further, the inhibition of viability in assay [6] was -2.9% (inactive). Besides, the viability decrease (inhibition) in assay [7] was 54.4% (active); in assay [8], -5.4% (inactive).

The record behind these values is PubChem BioAssay.
